From PMC4336329 (PLoS ONE, 2015)
The campaign covered roughly 310,000 compounds. About 2,200 (0.71%) showed an effect of 50% or more. The effect is printed as a negative number. The full list was thinned out, with strong results kept by preference.

biological target: human ether-à-go-go-related gene (hERG) potassium channel (human, UniProt Q12809); assay: primary screen, population patch clamp on CHO cells stably expressing hERG; higher = less effect of the substance
Sequence (Q12809 whole entry, looked up): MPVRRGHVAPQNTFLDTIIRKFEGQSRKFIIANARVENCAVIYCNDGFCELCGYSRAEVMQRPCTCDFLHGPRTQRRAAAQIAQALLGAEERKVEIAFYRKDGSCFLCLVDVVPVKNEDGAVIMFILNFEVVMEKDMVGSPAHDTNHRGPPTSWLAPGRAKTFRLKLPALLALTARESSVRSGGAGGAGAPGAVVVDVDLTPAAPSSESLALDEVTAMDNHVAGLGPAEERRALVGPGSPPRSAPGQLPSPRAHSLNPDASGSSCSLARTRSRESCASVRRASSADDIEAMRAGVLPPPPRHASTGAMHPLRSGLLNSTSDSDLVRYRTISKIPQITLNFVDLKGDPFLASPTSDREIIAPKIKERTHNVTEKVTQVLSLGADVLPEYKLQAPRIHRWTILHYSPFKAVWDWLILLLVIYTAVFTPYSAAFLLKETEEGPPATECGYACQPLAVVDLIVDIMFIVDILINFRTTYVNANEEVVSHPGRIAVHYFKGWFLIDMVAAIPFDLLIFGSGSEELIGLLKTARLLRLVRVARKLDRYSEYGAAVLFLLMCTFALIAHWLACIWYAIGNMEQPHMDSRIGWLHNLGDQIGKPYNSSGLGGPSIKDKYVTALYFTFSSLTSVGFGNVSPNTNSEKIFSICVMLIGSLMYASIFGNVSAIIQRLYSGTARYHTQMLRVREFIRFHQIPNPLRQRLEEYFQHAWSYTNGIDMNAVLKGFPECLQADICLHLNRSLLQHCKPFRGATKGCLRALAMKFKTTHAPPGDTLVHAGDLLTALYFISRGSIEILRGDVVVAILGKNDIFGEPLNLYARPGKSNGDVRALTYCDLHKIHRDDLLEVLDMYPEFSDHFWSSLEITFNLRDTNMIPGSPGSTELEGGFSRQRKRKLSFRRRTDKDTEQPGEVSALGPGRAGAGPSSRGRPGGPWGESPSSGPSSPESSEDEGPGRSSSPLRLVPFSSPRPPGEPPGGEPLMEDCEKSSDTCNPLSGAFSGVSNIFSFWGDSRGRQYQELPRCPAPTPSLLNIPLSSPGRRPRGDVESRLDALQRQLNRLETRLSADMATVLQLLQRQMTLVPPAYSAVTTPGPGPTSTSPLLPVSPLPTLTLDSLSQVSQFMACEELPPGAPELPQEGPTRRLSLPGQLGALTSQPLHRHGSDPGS

SMILES | hERG current change (%, negative = inhibition) at 1uM [%]
CC[n+]1c(/C=C2\C=C(C)CC(C)(C)C2)sc2ccccc21.[I-] | -4.87
CCCN1C2=NCCCN2c2ccccc21.Cl | 7.07
CCOC(=O)c1cccc(N2C(=O)C3C(C2=O)C2C=CC3C23CC3)c1 (centres unmarked) | 8.16
O=C(COc1ccc(S(=O)(=O)N2CCOCC2)cc1)Nc1cccc([N+](=O)[O-])c1 | 9.62
Cc1cc(C)nc(/N=C(\N)N(Cc2ccccc2)Cc2ccccc2)n1 | -31.2
CCN(CC)CCN1c2ccccc2Sc2ccccc21.O=C(O)C(=O)O | -3.5
CC(CCc1ccc(O)cc1)NCCC(c1ccccc1)c1ccccc1 (centres unmarked) | -84.2
CCCCn1c(=O)c(C(=O)c2ccccc2)nc2ccccc21 | 5.56
COc1ccc(C2CC(=O)C(C=NCCN3CCN(C(C)=O)CC3)=C(O)C2)cc1 (centres unmarked) | 0.835
C=CCN=C1SC(C)C(=O)N1S(=O)(=O)c1ccccc1 (centres unmarked) | 4.31
O=C(O)C=C(Br)Br | 7.58
Cc1ccc(C)c(CSc2ccc3nnc(-c4ccccn4)n3n2)c1 | -54.3
Cc1nc2ccccc2c(=O)n1NC(=O)Cc1ccc(Br)cc1 | 5.31
CN(C(=O)c1ccc(Cl)nc1)C1(c2ccccc2Cl)CCCCC1=O (centres unmarked) | 5.36
CC(C)n1cnc2c(N(C)c3ccccc3)nc(N(CCN(C)C)Cc3ccccc3)nc21 | -58.5
CC1CCN(CCCCOc2ccccc2F)CC1.O=C(O)C(=O)O | 7.61
COc1ccc(C(=O)C(Sc2nnc(C)c(=O)[nH]2)c2ccc(OC)cc2)cc1 (centres unmarked) | 1.35
CCc1nnc(NC(=O)C2CCC2)s1 | 3.46
CC1CC(C)CN(Cc2nc(N)nc(Nc3ccccc3)n2)C1 (centres unmarked) | -52.3
O=C(NCc1ccco1)c1cnc2ccccn2c1=O | 5.25
Cc1cc(=O)[nH]c(SCC(=O)c2ccc(C)c(C)c2)n1 | 18.1
Cc1cc(C)nc(N2CCC(C(=O)NC3CCCCCC3)CC2)n1 | 0.0346

SMILES | hERG current change (%, negative = inhibition) at 1uM [%]
COCCCn1c(=N)c(C(N)=S)cc2c(=O)n3cccc(C)c3nc21 | -70.3
COc1ccc(C(=O)Nc2nnc(-c3cccs3)s2)cc1 | 18.6
Cc1sc2nc[nH]c(=O)c2c1-c1ccc(F)cc1 | 17.2
COC(=O)c1c(NC(=O)c2cccs2)sc2c1CCC(C)C2 (centres unmarked) | 9.97
Cn1c(=O)c2c(nc(NC3CCCCC3)n2CC(=O)C23CC4CC(CC(C4)C2)C3)n(C)c1=O | 15.4
Cl.OC(COc1ccccc1)CN1C2=NCCCN2c2ccccc21 (centres unmarked) | -54.6
CCn1cc(C(=O)NCCCN2CCCC(C)C2)c(=O)c2cc(S(=O)(=O)N3CCOCC3)ccc21 (centres unmarked) | 16.1
CSc1ccc(CN2CCC(Oc3ccc(C(=O)N4CCCC4)cc3)CC2)cc1 | -56.4
COc1ccc2c(c1)CC1(CN2C)C(=O)NC(=O)N(CCc2ccccc2)C1=O (centres unmarked) | -6.39
Cl.c1ccc(CN2C3=NCCCN3c3ccccc32)cc1 | -29
Cc1ccc(N2C(=O)/C(=C/N3CCN(C(=O)c4ccco4)CC3)C(=O)NC2=S)cc1C | 1.67
CCOC(=O)C1(CCc2ccccc2)CCN(Cc2ccc(C(=O)OC)cc2)CC1 | -86.1
O=C(COc1ccc2ccccc2c1)N1CCN(Cc2ccncc2)CC1.O=C(O)C(=O)O | -14.8
O=C(Nc1ccncc1)Nc1cccc(Cl)c1 | 6.49
Cc1cccc(C2c3[nH]c4ccccc4c3CCN2C(=O)c2cc(CC(C)C)nc(C)n2)n1 (centres unmarked) | 14
O=C(CCC(=O)OCc1cccc([N+](=O)[O-])c1)Nc1ccccc1Cl | 2.86
c1ccc(-c2noc(-c3cccs3)n2)nc1 | 7.74
Cc1ccc(C)c(N2CCN(CCCNC(=O)Cn3cccc3C(=O)c3ccccc3C)CC2)c1 | -22.1
COC(C[C@@H]1O[C@@H]1[C@H](O)COCc1ccccc1)OC | 10.5
Cc1ccc(OCCN2CCCC2)cc1.O=C(O)C(=O)O | 7.22
Cc1noc(C)c1CSCC(=O)N1CCN(c2ccc(F)cc2)CC1 | -17.9
CCOC(=O)c1nc2cc3n(c(C)c-2c1C)C(C)C(CC)=C3C.Cl (centres unmarked) | -39.5

SMILES | hERG current change (%, negative = inhibition) at 1uM [%]
OC(COc1ccc(F)cc1Cl)CN1CCC(Cc2ccccc2)CC1 (centres unmarked) | -81.4
Cc1cc(/C([O-])=C(/C(=S)Nc2ccc(F)cc2)[n+]2ccccc2)c(C)n1-c1ccc(F)cc1 | -1.77
CN(CCCNC(=O)c1cccn2c(=O)c3ccccc3nc12)Cc1ccccc1 | -75.3
COc1ccc(CCNC(=O)CNS(=O)(=O)c2ccc(Br)s2)cc1OC | 1.45
CC1CC(C)CN(CCCOc2ccccc2[N+](=O)[O-])C1.O=C(O)C(=O)O (centres unmarked) | 5.91
O=C(C1CCC(CNS(=O)(=O)c2cccc3cccnc23)CC1)N1CCc2ccccc21 (centres unmarked) | 1.06
CN(C)C(=O)CSc1nc2ccccc2n1Cc1ccccc1 | 4.73
Cc1ccc(S(=O)(=O)NCC2COc3ccccc3O2)cc1 (centres unmarked) | 6.71
Cn1c(=O)c(Nc2ccc(Cl)cc2)c2c3c(cccc31)C(=O)c1ccccc1-2 | 14.9
COc1cc(S(=O)(=O)N2CCOCC2)ccc1NC(=O)c1cc2c(s1)CCC2 | 3.78
CC1CCCN(CCOCCOc2ccc(Br)cc2Cl)C1.O=C(O)C(=O)O (centres unmarked) | -7.22
CCOc1ccccc1CN1CCN(Cc2ccc3cc(F)ccc3n2)CC1CCO (centres unmarked) | -44.1
CCn1cc(/C=C/C(=O)Nc2c(C)nn(Cc3ccccc3C)c2C)cn1 | 15.5
O=c1c2ccccc2nnn1CSc1nnc2ccccn12 | 6.78
O=C(NCCN1CCN(Cc2ccc([N+](=O)[O-])cc2)CC1)C(=O)Nc1ccccc1 | -53.8
CC(=O)Nc1ccc(-c2nnn(CC(=O)c3ccccc3)n2)cc1Cl | 8.22
Cc1ccc(NC(=O)CN2CCC(NC(=O)c3cccc(F)c3)CC2)cc1C | -13.4
Cc1cc(N(C)C)c(C#N)c(=O)[nH]1 | 12.4
Cc1ccc2nc(CSc3nnc(-c4ccco4)n3-c3ccccc3)cc(=O)n2c1 | -2.87
CC(=O)Nc1ccc(CN2CCC(CO)(CCOc3ccccc3)CC2)cc1 | -43.8
CCNC(=O)/C(=C/c1cccc([N+](=O)[O-])c1)NC(=O)c1ccc(C)cc1 | -17.3
COc1ccc(N2CC(C(=O)N3CCC4(CC3)CC(=O)c3ccccc3O4)CC2=O)cc1 (centres unmarked) | -34.8

SMILES | hERG current change (%, negative = inhibition) at 1uM [%]
CCN(CC)C(=O)CSc1nc2c(sc(=S)n2-c2ccccc2)c(=O)n1Cc1ccco1 | -86.3
CCN1CCCC1CN(Cc1cc2ccc(C)cc2[nH]c1=O)C(=S)Nc1cccc(OC)c1 (centres unmarked) | -44
CC(=O)N1CCOc2ccc(S(=O)(=O)Nc3ccc(C)cn3)cc21 | 4.68
Cc1c(C(=O)N2CCN(c3ccc(F)cc3)CC2)sc2nc(-c3ccccc3)cn12 | -2.42
CCOc1ccc(NC(=O)CN2CCN(CC(=O)Nc3ccc(OC)cc3OC)CC2)cc1 | -58.2
COc1cccc(CN2CCC(N(CCc3ccccc3)Cc3ccccc3)CC2)c1OC.O=C(O)C(=O)O | 0.877
CCN(CC)CCNC(=O)c1cn(CC)c2ccc(S(=O)(=O)N(C)C3CCCCC3)cc2c1=O | 9.42
COc1ccc(/C=C(/NC(=O)c2ccccc2)C(=O)NCCCn2ccnc2)cc1OC | 15.3
N=c1c2c(-c3ccccc3)c(-c3ccccc3)oc2ncn1CCCN1CCOCC1 | -84.5
Cc1ccc(NC(=O)c2noc(C(C)C)c2[N+](=O)[O-])cc1 | 4.81
Cl.O=C(CN1C2=NCCCN2c2ccccc21)c1ccc(Cl)cc1Cl | -82.1
O=C(C1CC1)N1CCN(c2ccnc3cc(Cl)ccc23)CC1 | -31.6
Cc1nc(N2CCN(C(=O)CCC(=O)O)CC2)c2c(C)c(C)sc2n1 | -4.32
COc1ccc(NC(=O)CN2CCN(CC(=O)Nc3ccccc3Cl)CC2)cc1 | -79.3
Cc1cc(Cl)ccc1OCC(O)CNCCc1ccc(S(N)(=O)=O)cc1 (centres unmarked) | -58.2
Cc1cc(NC(=O)c2ccc(Cl)cc2)n(-c2ccccc2)n1 | 13.6
COc1cccc(C(=O)C2CCCN(Cc3cccn3-c3cccnc3)C2)c1 (centres unmarked) | -6.89
O=C(NCCN1CCN(S(=O)(=O)c2ccc([N+](=O)[O-])cc2)CC1)C(=O)Nc1ccccc1 | 2.87
O=C(NC1CCCCC1)c1ccc(NS(=O)(=O)c2cccc3cccnc23)cc1 | 12.5
COc1ccc(C(=O)CCC(=O)N2CCN(c3ccc([N+](=O)[O-])cc3)CC2)cc1 | -28.4
